# PfM18AAP inh-1: PfM18AAP inhibitors, malaria aminopeptidase, primary screen, biochemical, QFRET, recombinant enzyme. 290,000 compounds, 1.2% hits. H-Glu-NHMec fluorogenic cleavage. M18 aspartyl aminopeptidase (Plasmodium falciparum 3D7). inhibition, % at 7.35 µM. AID 1822, 2009;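 active = inhibition above the campaign mean inhibition over all tested compounds plus 3 SD, cut at about 28% in these data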;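 note: 0% = plate median of test compound wells and 100% = 2 mM ZnCl2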
# CTSL1 counter-1: Fasciola hepatica cathepsin L1 inhibitors, primary screen, counter-screen for PFM18AAP inhibitor project, biochemical, QFRET, fluorogenic peptide substrate | inhibition, % at 5.96 µM | AID 1906, 2009 | recombinant F. hepatica cathepsin L1, Z-Leu-Arg-MCA fluorescence | 300,000 compounds, 0.49% hits;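 active = inhibition above the mean of all tested compounds plus 3 SD, set per screening campaign, cut at about 17% in these data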;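 note: 0% = plate median of test compound wells and 100% = 1 µM Z-Phe-Ala-diazomethylketone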
# Calb FLC: C. albicans growth inhibition with fluconazole, primary screen, CaCi-2 strain, Alamar Blue fluorescence; C. albicans CaCi-2 (fluconazole-resistant clinical isolate) + fluconazole, 48 h; growth inhibition, % (test concentration not listed); 300,000 compounds, 0.57% hits;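 active = growth inhibition above about 58% in most replicates, limit read from the data, passing the limit was not always enough; inconclusive = exactly half the replicates above a set limit; inactive = most replicates below a set limit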;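 note: all wells also contain fluconazole at 8 µg/ml as a sub-toxic cotreatment; 0% = median of DMSO wells and 100% = median of geldanamycin control wells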
# Rin1-Abl PPI inh: inhibitors of Rin1-Abl protein binding, primary screen, biochemical, TR-FRET; Tyrosine-protein kinase ABL1 (Homo sapiens) + Ras and Rab interactor 1 (Homo sapiens), …; inhibition, % at 7.35 µM; AID 588664, 2011; 360,000 compounds, 0.4% hits; in the data active = inhibition above about 5%, passing the limit was not always enough
# PfM18AAP inh-2: PfM18AAP inhibitors, malaria aminopeptidase, confirmation, biochemical, QFRET, recombinant enzyme, triplicate; shares compounds with PfM18AAP inh-1; inhibition, % at 7.35 µM; 2,400 compounds, 28% hits; AID 2170, 2009; H-Glu-NHMec fluorogenic cleavage;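 active = mean inhibition over replicate wells above the hit cutoff set for the earlier primary screen, cut at about 29% in these data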;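 note: 0% = median of test compound wells and 100% = 2 mM ZnCl2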
# CTSL1 counter-2: cathepsin L1 inhibitors, retest, confirmation, counter-screen for PFM18AAP inhibitor project, biochemical, QFRET, triplicate; 2,400 tested, under 10 active; AID 2178, 2009; shares compounds with PfM18AAP inh-1; purified cathepsin L1, Z-Leu-Arg-MCA fluorescence; inhibition, % at 5.96 µM;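 active = average inhibition across replicates above the hit cutoff set in the earlier primary screen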;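 note: 0% = median of test compound wells and 100% = Z-Phe-Ala-diazomethylketone 1 µM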
# Active calls of the source: *; ? = inconclusive; · = no result given. Rows were chosen to be rich in hits. Some 2.1% of all compounds tested hit in one or more screens of this group.
SMILES,PfM18AAP inh-1,CTSL1 counter-1,Calb FLC,Rin1-Abl PPI inh,PfM18AAP inh-2,CTSL1 counter-2
CN(CCNC(=O)CCCOc1cc(=O)n(C)c2ccccc12)Cc1ccccc1,-1,-2,?,2,·,·
Cc1cc(C)nc(NNC(=O)c2ccccc2O)n1,43*,-3,5,-1,24,-8
CCc1ccc(NC(=O)CC2C(=O)N(c3ccc(C)cc3)C(=O)N2CCc2ccncc2)cc1 (centres undefined),5,-4,-1,1,·,·
CCCS(=O)(=O)NC(=O)C1(C)CCCN(C(=O)c2ccncc2)C1 (centres undefined),·,·,·,-2,·,·
O=C(CCc1ccc(O)c(O)c1)NNC(=S)Nc1ccc(Br)cc1Cl,54*,4,-9,0,10,-9
COc1ccc(NC(=O)C2CC(=O)N(c3ccccc3Cl)C2)c(OC)c1 (centres undefined),0,-1,1,1,·,·
O=C(N/N=C/c1ccc[nH]1)c1c[nH]c2ccccc12,-8,·,-14,-3,·,·
Cn1ncc2c(NNC(=O)c3ccc(Cl)cc3Cl)ncnc21,41*,-1,6,4,-2,0
Cc1c(O)ccc(/C=N/Nc2ncccc2[N+](=O)[O-])c1O,43*,2,-2,-2,10,1
CCOC(=O)c1sc(N(Cc2ccccc2)C(=O)CSc2ncn[nH]2)nc1C,90*,-1,-7,1,-36,-3
COc1ccccc1NS(=O)(=O)c1ccc(NC(C)=O)cc1,68*,0,4,0,-51,-2
O=C(Cc1ccccc1)N/N=C/c1ccc(OCC(=O)Nc2ccccc2)cc1,-1,6,-1,1,·,·
COc1cc(CNc2ccc(N3CCCCC3)cc2)ccc1OCC(=O)NC(C)(C)C,43*,-4,13,0,-33,-1
CC(=O)Oc1ccc(C(=O)Nc2cc(NC(=O)c3ccc(OC(C)=O)cc3)cc(C(=O)NC(C)(C)C)c2)cc1,1,-13,-12,0,·,·
CCCC(=O)NC(C)c1nc2ccccc2n1CC (centres undefined),6,1,-4,-3,·,·
Cc1cccnc1NC(=S)NCc1ccco1,32*,-1,-11,-3,-20,-5
Oc1ccc(N2CCN(CC(O)c3ccccc3)CC2)cc1 (centres undefined),51*,-4,-1,2,-22,0
COc1ccc(-c2cc(-c3ccccc3)nc(SC(C)C(=O)O)c2C#N)cc1 (centres undefined),1,6,42,-5,·,·
CCC(=O)n1nc(NCc2ccc(OC)c(OC)c2)nc1NCc1ccc(OC)c(OC)c1,38*,2,6,-2,-9,-3
COc1ccc(/C=N/Nc2ncnc3c2[nH]c2ccccc23)c(OC)c1OC,36*,1,-4,3,-28,5
CCOC(=O)C1=C(COC(=O)/C=C/c2ccc(O)c(OC)c2)NC(=O)NC1C (centres undefined),·,·,·,-3,·,·
Cc1ccc(C2NC(=O)c3c(sc(C)c3C)N2)c(O)c1 (centres undefined),35*,1,7,4,-24,-1
CNC(=S)NNC(=O)c1c(C)nc2cc(C)ccn12,47*,-2,-2,-4,7,-5
CC(=O)c1ccc(OCC(=O)Nc2ccc3c(c2)OCO3)cc1,·,·,·,-3,·,·
CCN1/C(=C/C(=O)c2ccco2)Sc2ccccc21,46*,1,?,-4,-12,2
SMILES,PfM18AAP inh-1,CTSL1 counter-1,Calb FLC,Rin1-Abl PPI inh,PfM18AAP inh-2,CTSL1 counter-2
Oc1c(Br)cc(/C=N/Nc2nncc3ccccc23)cc1Br,33*,3,14,·,10,4
CCOC(=O)C1=C(CN2CCN(C(=O)c3ccco3)CC2)NC(=O)NC1c1ccccc1 (centres undefined),2,-3,-5,-3,·,·
c1ccc(-c2nnc(-c3ccccn3)nn2)nc1,·,3,7,-4,·,·
COC(=O)[C@H](CC(C)C)NC(=O)NC1CCCCC1C (some centres undefined),-2,6,12,3,·,·
CCOC(=O)c1sc(N(Cc2ccccc2)C(=O)COC(=O)c2ccccc2O)nc1C,4,6,5,0,·,·
CCC(=O)N(C1=C(NC)C(=O)c2ccccc2C1=O)C(C)C,1,6,18,-8,·,·
COc1cc(N=Cc2c(CO)cnc(C)c2O)cc(OC)c1OC,35*,8,-5,-3,-13,-1
Cc1cc(NC(=S)NC(=O)C2CC2)ccc1Br,-2,5,59,2,·,·
COc1cc(C)c(C(=O)Oc2cc(C)c(C(=O)O)c(O)c2)c(O)c1,·,-1,-9,-1,·,·
OCCC1CN(Cc2ccon2)CCN1CCc1ccccc1 (centres undefined),3,-5,-5,4,·,·
CC(/C=N/n1c(-c2ccco2)n[nH]c1=S)=C\c1ccco1,32*,2,9,-4,-27,2
O=C(Cn1sc2ccccc2c1=O)NC12CC3CC(CC(C3)C1)C2,34*,-2,-43,-2,21,1
Cc1ccc(C(=O)NCCn2cc(SCC(=O)Nc3cc(C)on3)c3ccccc32)cc1,-1,8,3,2,·,·
CN1c2ccsc2C(O)=C(C(=S)Nc2ccccc2)S1(=O)=O,6,4,-6,-1,·,·
Cc1cc(C)c2c(N)c(S(=O)c3ccc(C(C)(C)C)cc3)sc2n1 (centres undefined),1,5,3,1,·,·
Cc1occc1C(=O)N1CCCC(Nc2ccc(C(C)C)cc2)C1 (centres undefined),8,-3,-2,-2,·,·
COc1ccc(CCNCc2cc(C)n(-c3ccc(OC)cc3)c2C)cc1,42*,-5,-5,1,-10,-3
Nc1nonc1C(=Nc1ccccc1)NO,43*,2,-1,-1,31*,0
CCCCn1nc(C(=O)N(C)CC(=O)Nc2cccc(F)c2)c2ccccc2c1=O,·,-2,1,1,·,·
Cc1cc(=O)[nH]c(SCC(=O)O)c1C#N,5,-2,9,2,·,·
Cn1c2c(c(=O)n(C)c1=O)CS(=O)c1ccccc1N2 (centres undefined),·,·,·,6,·,·
Cc1cccc(NC(=O)CSc2nc3[nH]ncc3c(=O)[nH]2)c1C,42*,-2,-5,-5,28,-4
Cc1onc(-c2c(F)cccc2Cl)c1C(=O)Nc1nnc(C(F)(F)F)s1,1,-1,·,-52,·,·
CC(C)[C@@H](CO)NS(=O)(=O)c1ccc(Br)cc1F,·,·,·,0,·,·
NS(=O)(=O)c1ccc(Nc2nc(-c3ccc(O)cc3O)cs2)cc1,41*,1,7,-3,39*,3
CCN1CN(Cc2ccco2)CNC1=S,-9,2,27,1,·,·
NS(=O)(=O)c1ccc(CCNC(=O)NC2(C(F)(F)F)Oc3ccccc3O2)cc1,67*,2,-4,4,-16,-2
CCOC(=O)N/N=C/c1ccccc1F,0,3,2,0,·,·

# Compound activity: PubChem BioAssay, several laboratories
